We go through 24 compounds from PubChem BioAssay (Tox21).

Experiment [1] in a line: qHTS RealTime-Glo MT Cell Viability Assay in HepG2 cells - 40 hour (AID 1224870). Note: nearly all actives have a fitted effect of over 50% in size. The essentials:
(§1)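 HepG2 cells (600/well) mixed with RealTime-Glo MT reagent, settled 5 h at 37 C/5% CO2 before compound addition. Nonlytic NanoLuc luminescence from viable-cell prosubstrate reduction read repeatedly during 40 h treatment at 37 C.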
A general note: qHTS replaces the single test concentration by a dilution series.

The nature of experiment [2]: A CellTox Green Cytotoxicity Assay to monitor cytotoxicity in HEK293 cells - 40 hour (AID 1224871). Note: nearly all actives have a fitted effect of over 45% in size. In outline: (§2)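 HEK293 cells, 600/well, were preincubated 5 hours and then exposed to compounds at 37 C for up to 40 hours. A cell-impermeant cyanine dye staining dead-cell DNA was read by fluorescence at 0, 8, 16, 24, 32 and 40 h time points.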
Experiment [3] is described as follows: qHTS RealTime-Glo MT Cell Viability Assay in HepG2 cells - 8 hour (AID 1224873). Note: nearly all actives have a fitted effect of over 55% in size. The essentials: as §1
A short description of experiment [4]: A CellTox Green Cytotoxicity Assay to monitor cytotoxicity in HEK293 cells - 24 hour (AID 1224875). Note: nearly all actives have a fitted effect of over 45% in size. Note: potency is the fitted concentration of half-maximal effect. In outline: as §2
Experiment [5] can be described thus: qHTS RealTime-Glo MT Cell Viability Assay in HepG2 cells - 32 hour (AID 1224877). Note: nearly all actives have a fitted effect of over 55% in size. The essentials: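 Real-time, nonlytic viability: 600 HepG2 cells/well mixed with NanoLuc enzyme plus prosubstrate; 5 h settle, compound (DMSO) added by pintool; luminescence monitored over 40 h at 37 C.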
Experiment [6] can be described thus: A CellTox Green Cytotoxicity Assay to monitor cytotoxicity in HepG2 cells - 24 hour (AID 1224878). Note: nearly all actives have a fitted effect of over 45% in size. Note: potency is the fitted concentration of half-maximal effect. The essentials:
(§3)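 HepG2 cells, 600/well, preincubated 5 h with CellTox Green dye, then exposed to Tox21 compounds in DMSO at 37 C for up to 40 h. Dead-cell DNA fluorescence read at the indicated time point.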

A short description of experiment [7]: A CellTox Green Cytotoxicity Assay to monitor cytotoxicity in HepG2 cells - 40 hour (AID 1224879). Note: nearly all actives have a fitted effect of over 40% in size. Note: potency is the fitted concentration of half-maximal effect. The essentials: as §3
Experiment [8] in a line: qHTS RealTime-Glo MT Cell Viability Assay in HEK293 cells - 16 hour (AID 1224872). Note: top concentration of the series differs between compounds; nearly all actives have a fitted effect of over 50% in size. In outline: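 Cells + reagent dispensed (600 cells/well, HEK293) → 5 h at 37 C/5% CO2 → 23 nL compound in DMSO pinned → 40 h at 37 C → luminescence read at 0, 8, 16, 24, 32, 40 h.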
The nature of experiment [9]: qHTS RealTime-Glo MT Cell Viability Assay in HEK293 cells - 40 hour (AID 1224874). Note: nearly all actives have a fitted effect of over 50% in size. Note: potency is the fitted concentration of half-maximal effect. To be noted: RealTime-Glo luminescence; max response: hits give low values. In outline: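 600 cells/well were plated with the nonlytic NanoLuc/prosubstrate reagent, pre-incubated 5 h, then given 23 nL of compound in DMSO. Incubation at 37 C for 40 h, with luminescence from viable-cell-reduced substrate read repeatedly from 0 h.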

The nature of experiment [10]: A CellTox Green Cytotoxicity Assay to monitor cytotoxicity in HepG2 cells - 16 hour (AID 1224876). Note: nearly all actives have a fitted effect of over 45% in size. Note: potency is the fitted concentration of half-maximal effect. In outline:
as §3

SMILES strings stand for the structures. Inconclusive results are not listed. Unmarked numbers belong to inactive results. Active and inactive are the calls of the source. Calls come from the whole dose curve; as a rule, active = well fitted curve in the direction sought with a large enough effect in the repeat runs; inconclusive = weak or mixed curves; inactive = no such curve, though single readings can be large; an effect the other way counts as inactive or inconclusive.
% is set by controls: 0 for no effect and ±100 for the full control effect.

Regarding `COC(=O)Nc1nc2ccc(C(=O)C3CC3)cc2[nH]1`, the Potency entry in [1], in experiment [2], in [3], in experiment [4], in experiment [5] and in experiment [6] was “inactive” in each case. For the same compound, the Potency in [7] is 0.848 µM (active).

For `O=S(=O)(O)CO`, the Potency result in [1], in [8], in experiment [3], in experiment [4], in [10] and in [5] was “inactive” each time. In addition, the Potency entry in experiment [6] and in experiment [7] was “inactive” throughout. The max response in [9] was 4.46%.

On to `O=C(c1ccccc1)C1CCC1`, for which the Potency result in experiment [1], in experiment [8], in experiment [3] and in experiment [5] was “inactive” each time. Further, the max response in experiment [9] was 13.2%. Moreover, the Potency in [4] was 24.5 µM (active); in experiment [10], 38.9 µM (active); in [6] it was 38.9 µM (active); in [7], 27.5 µM (active).

For the compound `CCCCCCCC/C=C\CCCCCCCC(=O)OCCO`, the Potency entry in experiment [1], in experiment [2], in [3], in experiment [4], in [10] and in experiment [5] was “inactive” in each case. Also, the Potency result in experiment [6] and in experiment [7] was “inactive” throughout.

`O=C(C(=O)c1ccco1)c1ccco1`: the Potency entry in [1], in [2], in [3], in experiment [4], in experiment [5] and in experiment [6] was “inactive” each time. Moreover, the Potency entry in [7] is “inactive”.

`CCN(CC)CCNC(=O)c1cc(Cl)c(N)cc1OC`: the Potency entry in experiment [1], in [2], in [8], in [10], in [6] and in experiment [7] was “inactive” each time.

Take `C=C(C)c1ccccc1`: the Potency result in experiment [1], in experiment [8], in experiment [3], in experiment [4], in experiment [10] and in experiment [6] was “inactive” throughout. The max response in [9] was 1.05%.

As for `CCCc1nc2c(C)cc(-c3nc4ccccc4n3C)cc2n1Cc1ccc(-c2ccccc2C(=O)O)cc1`, the Potency entry in [1], in experiment [2], in experiment [4], in [10], in [5] and in experiment [6] was “inactive” throughout. Also, the Potency result in experiment [7] is “inactive”.

With `COc1cc(NCc2ccc3nc(N)nc(N)c3c2C)cc(OC)c1OC`, the Potency result in [1], in [2], in [4], in [10], in [5] and in experiment [7] was “inactive” in each case. In addition, the Potency in experiment [9] is 0.0239 µM (active).

With `CC1=C2[C@@H]([C@H](C)CC[C@H]2/C=C(\C)C(=O)O)[C@H](O)C1`, the Potency entry in [1], in experiment [8], in experiment [3], in experiment [4], in experiment [10] and in experiment [7] was “inactive” throughout. Besides, in experiment [9], the max response was -2.63%.

For `CCCCOCCOC(=O)c1cccnc1`, the Potency result in experiment [1], in experiment [8], in [3], in experiment [4], in experiment [10] and in [5] was “inactive” each time. Besides, the Potency result in experiment [6] and in experiment [7] was “inactive” throughout. For the same compound, the max response in experiment [9] was 0.954%.

In the case of `CC[C@H]1OC(=O)[C@H](C)[C@@H](O[C@H]2C[C@@](C)(OC)[C@@H](O)[C@H](C)O2)[C@H](C)[C@@H](O[C@@H]2O[C@H](C)C[C@H](N(C)C)[C@H]2O)[C@](C)(O)C[C@@H](C)C(=O)[C@H](C)[C@@H](O)[C@]1(C)O`, the Potency entry in [1], in experiment [8], in [3], in experiment [4], in [10] and in experiment [6] was “inactive” in each case. The max response in experiment [9] is -19.4%.

On to `CC[C@H]1OC(=O)[C@H](C)[C@@H](O[C@H]2C[C@@](C)(OC)[C@@H](O)[C@H](C)O2)[C@H](C)[C@@H](O[C@@H]2O[C@H](C)C[C@H](N(C)C)[C@H]2O)[C@](C)(O)C[C@@H](C)/C(=N\OCOCCOC)[C@H](C)[C@@H](O)[C@]1(C)O`, for which the Potency entry in experiment [1], in experiment [2], in experiment [8], in experiment [10], in [5] and in experiment [6] was “inactive” in each case. Also, the Potency result in experiment [7] was “inactive”.

For the compound `Cc1cc(CCCOc2c(C)cc(-c3noc(C(F)(F)F)n3)cc2C)on1`, the Potency entry in [1], in experiment [2], in experiment [4], in experiment [10], in experiment [5] and in experiment [6] was “inactive” in each case. Besides, the Potency entry in experiment [7] was “inactive”.

With `O=C(CCS)OCC(COC(=O)CCS)(COC(=O)CCS)COC(=O)CCS`, the Potency entry in experiment [1], in experiment [2], in [4], in [10], in experiment [6] and in experiment [7] was “inactive” throughout.

For the compound `COc1ccc(-c2cc(C(F)F)nn2-c2ccc(S(N)(=O)=O)cc2)cc1F`, the Potency result in experiment [1], in experiment [2], in [4], in [6] and in experiment [7] was “inactive” throughout.

`Nc1ccc(F)cc1`: the Potency entry in experiment [1], in [8], in experiment [3], in experiment [4], in experiment [10] and in [5] was “inactive” throughout. Besides, the Potency result in experiment [6] and in [7] was “inactive” in each case. The max response in [9] was 14.2%.

`C[C@H](CS)C(=O)N1CCC[C@H]1C(=O)O`: the Potency entry in experiment [1], in experiment [8], in experiment [3], in experiment [4], in experiment [10] and in experiment [5] was “inactive” each time. Also, in [7], the Potency entry was “inactive”. Also, in experiment [9], the max response is 9.42%.

With `O=C(Oc1ccccc1)c1ccc2ccccc2c1O`, the Potency entry in [1], in [2], in experiment [3], in experiment [4], in experiment [5] and in experiment [7] was “inactive” throughout. Besides, the max response in [9] is -20.6%.

`O=C1OC(=O)c2c(Br)c(Br)c(Br)c(Br)c21`: the Potency entry in experiment [1], in [8], in [3], in [4], in experiment [10] and in experiment [5] was “inactive” each time. Moreover, the Potency entry in experiment [6] and in experiment [7] was “inactive” in each case. Further, in experiment [9], the max response is -18%.

With `CCCCCCCC/C=C/C(=O)O`, the Potency result in experiment [1], in [8], in [3], in [4], in experiment [10] and in experiment [5] was “inactive” each time. The Potency result in [6] and in experiment [7] was “inactive” each time. The max response in experiment [9] was 8.87%.

Consider `CSCC[C@H](NC(=O)[C@H](Cc1c[nH]c2ccccc12)NC(=O)CCNC(=O)OC(C)(C)C)C(=O)N[C@@H](CC(=O)O)C(=O)N[C@@H](Cc1ccccc1)C(N)=O`, for which the Potency entry in [1], in [8], in [3], in [4], in experiment [10] and in experiment [6] was “inactive” each time. For the same compound, the Potency entry in experiment [7] is “inactive”. Also, the max response in experiment [9] is 3.31%.

Consider `CCNc1nc(N)nc(Cl)n1`, for which the Potency entry in experiment [1], in experiment [8], in experiment [4], in [10], in experiment [5] and in [6] was “inactive” throughout. For the same compound, in experiment [7], the Potency entry is “inactive”. In addition, the max response in experiment [9] was 9.34%.

Turning to `CC(C(=O)O)c1ccc(C(=O)c2cccs2)cc1` (stereo not given), the Potency entry in [1], in experiment [8], in experiment [3], in [4], in experiment [5] and in experiment [6] was “inactive” throughout. Further, the max response in experiment [9] is 0.273%.
